Source: PubChem BioAssay (The Scripps Research Institute Molecular Screening Center)
Shown are actives, neighbours in structure and some others; about 1.8% of the full set was active somewhere.
Fam108B inh: Fam108B inhibition, counter-screen for RBBP9 inhibitors. 300,000 tested, 0.33% active. recombinant Fam108B, FP-Rh probe fluorescence polarization. inhibition, % at 9.51 µM;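 active = inhibition above the screen mean inhibition plus 3 SD, computed separately per campaign, cut at about 18% in these data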;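 note: inhibitors lower polarization as less probe binds the enzyme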
GSTO1 inh: counter-screen for RBBP9 inhibitors: inhibitors of human GSTO1. inhibition, % at 5.96 µM. recombinant GSTO1, activity-based probe fluorescence polarization. P78417. 300,000 tested, 1.1% active;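 active = inhibition above the campaign mean inhibition plus 3 SD, cut at about 35% in these data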;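 note: 0% = GSTO1-1 with DMSO and 100% = wells lacking GSTO1-1 enzyme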
Target sequence (P78417 whole entry, looked up): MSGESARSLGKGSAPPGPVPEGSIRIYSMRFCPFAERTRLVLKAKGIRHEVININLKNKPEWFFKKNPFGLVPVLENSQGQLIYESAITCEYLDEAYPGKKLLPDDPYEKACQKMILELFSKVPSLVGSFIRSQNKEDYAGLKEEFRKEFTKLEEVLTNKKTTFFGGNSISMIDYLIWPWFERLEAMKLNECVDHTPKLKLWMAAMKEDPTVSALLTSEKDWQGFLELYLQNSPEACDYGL
LYPLA2 inh: LYPLA2 (human) inhibition in PME1 counter-screen | O95372 | recombinant LYPLA2, FP-Rh probe fluorescence polarization | inhibition, % at 5.9 µM | 320,000 tested, 0.38% active | AID 2177;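 active = inhibition above the screen-wide mean plus 3 SD, limit set per campaign, cut at about 26% in these data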;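 note: 0% = LYPLA2 with DMSO and 100% = wells lacking LYPLA2 enzyme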
LYPLA1 counter: blocks human lysophospholipase 1, a PME1 counter-screen. O75608. inhibition, % at 5.9 µM. recombinant LYPLA1, FP-Rh probe fluorescence polarization. 320,000 tested, 0.16% active;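 active = inhibition above the mean of all tested compounds plus 3 SD, set per campaign, cut at about 14% in these data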;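 note: inhibitors block serine hydrolase probe labeling of LYPLA1 so polarization falls; 0% = enzyme with DMSO and 100% = wells lacking LYPLA1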
Target sequence (O75608 whole entry, looked up): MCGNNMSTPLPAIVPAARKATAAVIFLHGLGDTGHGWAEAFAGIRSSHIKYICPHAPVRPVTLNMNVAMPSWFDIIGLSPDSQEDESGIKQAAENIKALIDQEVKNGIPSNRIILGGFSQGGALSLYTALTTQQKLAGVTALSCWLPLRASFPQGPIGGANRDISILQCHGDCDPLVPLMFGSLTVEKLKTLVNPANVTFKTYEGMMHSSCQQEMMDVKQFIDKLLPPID
PME-1 primary: PME-1 (human) inhibition; Q9Y570; 320,000 tested, 0.53% active; inhibition, % at 5.9 µM; recombinant PME-1, FP-Rh probe fluorescence polarization;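 active = inhibition above the campaign mean of all compounds plus 3 SD, cut at about 26% in these data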;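 note: competitive labeling of PME-1 active site by serine hydrolase directed probe; 0% = PME-1 with DMSO and 100% = wells lacking PME-1 enzyme; inhibitors block probe labeling so polarization falls and inhibition rises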
PAD4 inh: PAD4 (human) enzyme inhibition; Q9UM07; 330,000 tested, 0.41% active; inhibition, % at 6.36 µM; recombinant PAD4, RCA probe fluorescence polarization; AID 485272;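 active = percent inhibition above a cutoff equal to the mean of all tested compounds plus 3 SD, cut at about 15% in these data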;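 note: 0% = PAD4 with RCA probe and DMSO and 100% = probe without PAD4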
* = called active by the depositor; . = no result shown; ! = not confirmed by another sample.

SMILES | Fam108B inh | GSTO1 inh | LYPLA2 inh | LYPLA1 counter | PME-1 primary | PAD4 inh
O=C(COC(=O)c1cccnc1)c1ccc(Cl)c(Cl)c1 | -4 | 36* | -4 | -4 | -6 | -4
Cc1ccc(Nc2nc(-c3sc(C)nc3C)cs2)cc1 | 7 | 8 | 6 | 1 | 3 | 1
CCn1c2ccccc2c2cc(NC(=O)c3ccccc3[N+](=O)[O-])ccc21 | 13 | 1 | -4 | -1 | 30* | 2
COc1ccc(NC(=O)c2cccc(NC(=O)c3ccccc3)c2)cc1 | -9 | -8 | -6 | -4 | -4 | 2
CCC(C)C(=O)Nc1cc(C(=O)OC)ccc1C(=O)OC (configuration not stated) | 2 | 4 | 5 | 3 | 1 | -1
Cc1ncc(CO)c(/C=N/NC(=S)Nc2cccc(Cl)c2)c1O | 6 | 4 | 5 | -7 | 14 | -1
COC(=O)CCc1c(COC(C)=O)[nH]c(C(=O)OCc2ccccc2)c1C | -1 | 6 | -1 | -3 | 6 | -2
Cc1cc(C)n(Cc2ccc(C(=O)O)cc2)n1 | 3 | 9 | 2 | 0 | 2 | 3
Cn1c(=O)c2c(ncn2CC(=O)N2CCN(S(=O)(=O)c3ccc(F)cc3)CC2)n(C)c1=O | . | . | 1 | 4 | 13 | -3
O=C(O)COc1ccccc1/C=N/NC(=O)CNC(=O)c1ccco1 | 0 | -2 | 3 | -6 | -3 | -1
N#Cc1ccc(Nc2nc(-c3ccc(O)cc3O)cs2)cc1C(F)(F)F | . | . | 8 | -6 | 61* | -1
COc1ccc(NC(=O)CN(C)C(=O)c2ccc3c(c2)OCCO3)cc1 | -2 | 5 | 2 | -1 | -3 | -4
O=C(NC1CCCC1)c1cc(-c2ccc(Cl)cc2Cl)on1 | 1 | -1 | -1 | 1 | 0 | 2
Cc1ccc(NC(=S)NNC(=S)Nc2cccc(C(F)(F)F)c2)cc1 | 12 | 38* | 2 | -12 | 25 | 1
O=C(c1ccc2c(c1)OCO2)N1CCCC(c2ccccc2)C1 (configuration not stated) | 4 | 6 | 3 | 1 | 33* | -1
O=C(NCCOC(=O)c1ccccc1)c1ccccc1 | . | . | 6 | 1 | 3 | -4
COc1ccc(CCC(=O)Nc2ccc3c(c2)OCO3)cc1OC | -3 | 35* | 13 | 2 | 5 | -4
COc1cc(OC)c(-c2c3cc(O)c(=O)cc-3oc3cc(O)c(O)cc23)cc1OC | -298 | -181 | -348 | -174 | -299 | -121
Cc1ccc(SCC(=O)OCC(=O)N(CCC#N)c2ccccc2)cc1C | -1 | 6 | 1 | -2 | -2 | 2
CC(=O)Nc1ccc(N/C=C2/CCCC2=O)cc1 | 1 | 9 | 6 | 1 | 9 | 4
Cc1nn(C)cc1/C=N/NC(=O)Cn1cncn1 | 2 | 8 | 3 | -1 | -5 | 0
CC(=O)NCC(=O)OCN1C(=O)c2ccccc2C1=O | 1 | 36* | 8 | 2 | 0 | -1
O=C(N/N=C\c1ccc(COc2ccc([N+](=O)[O-])cc2)o1)c1cccc(Cl)c1 | 13 | -2 | -1 | -14 | 36* | 5
CCCCNc1cc(NC(C)=O)cc2cc(OC)c(OC)cc12 | 3 | 35* | -8 | -3 | 0 | -14
Nc1nc(CCl)nc(N(c2ccccc2)c2ccccc2)n1 | -3 | 78* | -6 | -3 | 0 | -1
SMILES | Fam108B inh | GSTO1 inh | LYPLA2 inh | LYPLA1 counter | PME-1 primary | PAD4 inh
CN(C)c1ccc(N2C(=NC(=O)CC3CCCCC3)SC3CS(=O)(=O)CC32)cc1 (configuration not stated) | 1 | -5 | -1 | -1 | -1 | 0
CCOC(=O)c1sc(Nc2nc3cc4c(cc3s2)OCO4)cc1C | 4 | -3 | 0 | -11 | 61* | -2
O=C(Nc1cccc(S(=O)(=O)C(F)F)c1)c1ccc(S(=O)(=O)N2CCOCC2)cc1 | 0 | -7 | -6 | -5 | -1 | -8
O=S(=O)(Nc1c(S(=O)(=O)c2ccccc2)c2nc3ccccc3nc2n1C1CCCCC1)c1ccccc1 | 3 | 49* | 2 | -2 | -10 | -8
Cc1ccc(S(=O)(=O)Nc2ccc(O)c3ncccc23)cc1 | 1 | 10 | -3 | -2 | 0 | -4
O=C1CN=C(Nc2ccccc2)N1Cc1cccs1 | 4 | -2 | 2 | -3 | -2 | 1
Cc1cc(C)c(S(=O)(=O)NCC(=O)NCc2cc(=O)n(C)c(=O)n2C)c(C)c1 | 1 | 4 | 1 | -2 | 4 | -4
Cc1cccc2cc(/C=N/Nc3ccc(C(=O)O)cc3)c(Cl)nc12 | 11 | 8 | 14 | 14 | 36* | 0
COc1ccccc1NC(=O)CCC(=O)Nc1nnc(C(F)(F)F)s1 | 0 | 1 | 0 | 2 | 89* | 2
Cc1ccc(F)cc1NC(=O)COC(=O)C1CCN(c2ccc(C(F)(F)F)cn2)CC1 | -3 | 2 | 1 | -1 | -8 | -1
O=C(COC(=O)c1cccnc1)c1ccc(Cl)cc1 | 0 | 21 | 6 | 0 | -3 | 0
CCOC(=O)c1c2c3c(cccc3n(C)c1=O)C(=O)c1ccccc1-2 | 11 | 15 | 13 | 10 | 28* | 9
Cc1ccc(/C=N/Nc2ccnc3cc(Cl)ccc23)c(C)c1 | 16 | -9 | 4 | 1 | 35* | 0
CCOc1cc(/C=C/c2ccc3cccc([N+](=O)[O-])c3n2)cc(Cl)c1O | 16 | 5 | 2 | -4 | 27* | -4
O=C(Cc1cc(=O)[nH][nH]1)N/N=C/c1cccc(Cl)c1Cl | -4 | 35*! | -3 | 2 | 0 | -10
CCC(/C=C1\Sc2ccc(OC)cc2N1CC)=C\c1sc2ccc(OC)cc2[n+]1CCCS(=O)(=O)[O-] | -183 | -146 | -267 | -179 | -329 | -154
CCCC(=O)Nc1ccc(C(=O)NNC(=S)NC(=O)c2cccs2)cc1 | -1 | -4 | 3 | 1 | -3 | -3
O=C(Nc1ccc([N+](=O)[O-])cc1)c1nc[nH]c1C(=O)NC1CCCCC1 | -1 | 1 | -1 | 0 | -3 | -2
COc1ccc(Cn2c(N)c(C#N)c3nc4ccccc4nc32)cc1 | 2 | 39* | 0 | -8 | 0 | -16
O=C(CSc1ncnc2c1oc1ccccc12)NCc1ccco1 | 1 | -2 | -3 | 0 | 0 | -8
O=C1Nc2ccc([N+](=O)[O-])cc2OC1CCN1CCN(Cc2ccccc2)CC1 (configuration not stated) | -1 | 6 | 15 | -1 | -4 | 1
CC1(C)CC(=O)C2=C(C1)N(CCN1CCOCC1)C1=C(C(=O)CC(C)(C)C1)C2c1cccc(F)c1 | -1 | 4 | -2 | 2 | 28* | 3
Cc1ccc(Nc2cc(=O)oc3ccccc23)c(C)c1 | -1 | -3 | 3 | -1 | 1 | 2
CCOCC(=O)Nc1cc(C(=O)OC)ccc1C(=O)OC | -1 | 37* | 4 | 8 | 3 | 5
